Records with an inconclusive call do not appear. Unmarked numbers belong to inactive results. The source made the active and inactive calls. Calls come from the whole dose curve; as a rule, active = well fitted activation curve with a large enough effect; inconclusive = small, poorly fitted or top-dose-only effect; inactive = no such curve, though single readings can be large or run the other way.
Test: qHTS Assay for Rab9 Promoter Activators: Hit Validation Using Renilla Luciferase Read-Out for Rab9; for activation, negative = inhibition: % of control where 0% means no effect
Settings: Huh7 Rab9 promoter Renilla luciferase reporter, 24 h; series mostly up to 76.9 µM; activation, negative = inhibition: at the top concentration
Text: Niemann Pick Type C (NPC) is a rare neurodegenerative lipidosis that is characterized by lipid storage in the endosomal/lysosomal system. Treatment modalities for this devastating disease are currently non-existent due to the severe obstacles associated with accessing the central nervous system with proteins or genes. The majority of mutations causing NPC disease are missense mutations that are distributed throughout the length of the NPC1 protein, with the most prevalent being the I1061T allele. Although NPC1 mutant proteins may be functional, they are typically trapped in the ER due to misfolding. […] We have developed and optimized a cell based renilla luciferase reporter assay in 1536 well format for the identification of up-regulators of the mutant Rab9 promoter. This assay presents data on the validation of hits from the primary screen, which used a firefly luciferase read-out. NIH Chemical Genomics Center [NCGC] NIH Molecular Libraries Probe Production centers Network [MLPCN] MLPCN Grant: MH089375 Assay Submitter (PI): Yiannis A. Ioannou
Huh7 cells stably expressing NPC promoter-luciferase will be seeded at 1,500 cells/well in 5 uL in 1,536-well white opaque plates with 23 nL/well of compound in DMSO solution. The assay plates will be incubated at 37 deg C for 24 hours, after which 3 uL/well BriteLite plus luciferase detection reagent mixture (Perkin Elmer) will be added. Luminescence signal will be measured in a ViewLux plate reader (Perkin Elmer) after a 10 minute incubation at the room temperature.
Potency is the fitted concentration of half-maximal effect.

SMILES | activation, negative = inhibition | Potency
Cc1ccc(NC(=O)Nc2cccc3ccccc23)cc1 | -5.88% | 
COc1ccc(S(=O)(=O)NC(C(=O)NCCc2ccccn2)C(C)C)cc1 (stereo not given) | -2.29% | 
CCC(=O)Nc1cc(-c2cc3ccccc3oc2=O)ccc1OC | -6.1% | 
C=CCn1c(C)nnc1SCC(=O)Nc1nccs1 | -0.0592% | 
CCC(=O)N1c2ccccc2NC2=C(C(=O)CCC2)C1c1ccc(N(C)C)cc1 (stereo not given) | 7.05% | 
Cc1ccc(C(=O)NC2CCN(CC(=O)Nc3c(C)cc(C)cc3C)CC2)cc1 | -10.1% | 
CC(=O)NC(=S)Nc1ccc2oc(-c3cc(F)c(F)cc3Cl)nc2c1 | -6.34% | 
NC(=O)C1(NC(=O)[C@@H]2CC3(CC(c4cccc(NC(=O)[C@@H]5CCC(=O)N5)c4)=NO3)CN2C(=O)c2ccccc2)CC1 (stereo not given in full) | -2.9% | 
COc1ccc(NC(=O)CN(C)C(=O)c2ccc(=O)[nH]c2)cc1 | 4.55% | 
COc1ccccc1OCCCC(=O)NCc1ccco1 | 3.32% | 
S=C1NCN(CCc2ccccc2)CN1Cc1ccccc1 | -1.12% | 
COc1ccc(-n2c(N)c(C(=O)NCc3ccco3)sc2=S)cc1 | 1.79% | 
Cn1c(CCN2CCN(c3ccccc3)CC2)nc2cc(NC(=O)c3ccco3)ccc21 | -43.4% | 
CC1=C(C(=O)OC2CCCC(C)C2)C(c2ccccc2)NC(=O)N1 (stereo not given) | -36.9% | 
Cc1ccc(CNC(=O)Nc2ccc(C)cc2)cc1 | -8.38% | 
Cc1ccc(NC(=O)NC(=O)c2ccccc2)cc1F | 3.8% | 
CCCOP(=O)(c1ccc(N(C)C)cc1)C(O)c1cccnc1 (stereo not given) | 8.61% | 
CCOC(=O)c1ccc(NC(=O)Oc2cc(C)c(Cl)cc2C(C)C)cc1 | -0.506% | 
COc1ccc(-n2cc(-c3ccc(Cl)cc3)[nH]c2=S)cc1 | -6.48% | 
Cc1ccc2nc(Nc3ccc(Cl)cc3)c3nncn3c2c1 | -9.4% | 

SMILES | activation, negative = inhibition | Potency
Cc1nc(-c2ccc(S(=O)(=O)Oc3ccc(Cl)cc3Cl)s2)cs1 | -34.2% | 
Cc1ccc(NC(=O)c2ncc(Cl)c(Cl)c2Cl)cc1C | -39.1% | 
Cc1cccc(N2CCN(C(=S)c3ccccc3)CC2)c1 | -5.48% | 
CC(=O)c1c(C)[nH]c(C(=O)Nc2cccc(S(=O)(=O)N(C)C)c2)c1C |  | 20.7 µM (active)
COc1ccc(NC(=O)CCCN2C(=O)C(c3ccccc3)Oc3cccnc32)cc1OC (stereo not given) | -24.3% | 
CC(C)(C)C(=O)NC(=S)Nc1ccccc1F | -4.64% | 
CCN(C(=O)COC(=O)c1ccc(C=O)cc1)c1c(N)n(Cc2ccccc2)c(=O)[nH]c1=O | 2.17% | 
CCOc1cc(C2C(C#N)=C(N)Oc3n[nH]c(C)c32)ccc1OCCN1CCOCC1 (stereo not given) | 4.94% | 
COC(=O)c1ccccc1NC(=O)c1cc(-c2cccs2)on1 | 15.6% | 
Cc1ccc2nc(NC(=O)CCn3cccc3)sc2c1 | -6.39% | 
COc1ccc(C)cc1N(C(=O)CNC(=O)c1ccco1)C(C(=O)NC1CCCC1)c1cccnc1 (stereo not given) | 14.4% | 
O=C(CN1C(=O)COc2ccc(Cl)cc21)NCC1CCCO1 (stereo not given) | 9.31% | 
O=C(CSc1nnc(-c2ccccn2)o1)Nc1ccccc1Cl | -4.88% | 
Cc1noc(/C=C/N(C)C)c1S(=O)(=O)N1CCCC(C(=O)N2CCCCC2)C1 (stereo not given) | -4.53% | 
COc1cccc(C(C(=O)NC2CCCC2)N(CCC(C)C)C(=O)CCC(=O)Nc2cc(C)on2)c1 (stereo not given) | 3.36% | 
Cc1ccc(C#N)c(SCC(=O)Nc2nccs2)n1 | 0.867% | 
CCC(C)(C)NC(=O)C(c1ccc(OC)cc1)N(Cc1cccs1)C(=O)CCC(=O)Nc1cc(C)on1 (stereo not given) | 6.22% | 
O=C(O)CSc1nnc(-c2ccncc2)n1CCc1ccccc1 | 1.59% | 
O=C(NCCc1c[nH]c2ccccc12)C(=O)NCC(c1ccco1)N1CCN(c2ccccc2F)CC1 (stereo not given) | -2.24% | 
O=C(O)C1=CC[C@@H](c2ccc(Cl)cc2)N(S(=O)(=O)c2ccc(Cl)cc2)[C@H]1c1ccccc1 |  | 14.6 µM (active)
